# Assay results: PubChem BioAssay AID485313 (National Center for Advancing Translational Sciences (NCATS), 2010)
# About 7,600 (2.4%) of roughly 320,000 compounds were called active. Not shown: some 3% with an inconclusive outcome. The sample holds actives, similar compounds and a random draw of the others, so the mix is not that of the screen. Values without a mark were called inactive. The call rests on the fitted dose curve; in most records, active means well fitted activation curve with a large enough effect; inconclusive means small, poorly fitted or top-dose-only effect; inactive means no such curve, though single readings can be large or run the other way.
# Test: qHTS Assay for NPC1 Promoter Activators; further: nearly all actives have a fitted effect of over 60% in size; on activation: % of control where 0% means no effect
# Settings: Huh7 NPC1 promoter luciferase reporter, 24 h; series mostly up to 9.22 µM; activation: at the top concentration
# From the text: NIH Chemical Genomics Center [NCGC] NIH Molecular Libraries Probe Production centers Network [MLPCN] MLPCN Grant: MH089375-01A1 Assay Submitter (PI): Yiannis A. Ioannou NCGC Assay Overview: Niemann Pick Type C (NPC) is a rare neurodegenerative lipidosis that is characterized by lipid storage in the endosomal/lysosomal system. Treatment modalities for this devastating disease are currently non-existent due to the severe obstacles associated with accessing the central nervous system with proteins or genes. The majority of mutations causing NPC disease are missense mutations that are distributed throughout the length of the NPC1 protein, with the most prevalent being the I1061T allele. Although NPC1 mutant proteins may be functional, they are typically trapped in the ER due to misfolding. […] We have developed and optimized a cell based luciferase reporter assay in 1536 well format for the identification of up-regulators of the mutant NPC1 promoter.
# The NPC1 promoter is cloned in front of the luciferase reporter gene, therefore NPC promoter activation results in luciferase expression. Frozen stock of the NPC1 promoter transfected Huh7 cells were obtained from the laboratory of Dr. Yiannis Ioannou (The Mount Sinai School of Medicine, New York, NY). Cells were propagated and maintained at NCGC in medium containing RPMI-1640 supplemented with 10% FBS, 2mM L-glutamine, and 50ug/ml penicillin/streptomycin. Cells were harvested in and plated for assays in OP-MEM I reduced-serum medium supplemented with 10% FBS. The Amplite luciferase reporter gene assay kit was purchased from ABD Bioquest and prepared/stored according to manufacturers recommendations. qHTS Assay Setup: 1.#Dispensed 5ul of Huh7 cells stably expressing NPC1-luciferase at a density of 1500 cells per well 1536-well plates. 2.#Incubate cells at 37C, 5% CO2, and 95% humidity for 2 hours. 3.#Transferred 23nl per well of compound in DMSO solution. 4.#Incubated at 37C, 5% CO2, and 95% humidity for 24 hours. 5.#Dispensed 3ul per well of Amplite reagent(ABD Bioquest) per well. 6.#Incubate at ambient for 10 minutes. 7.#Read using the luminescence protocol on the ViewLux plate reader (Perkin Elmer).
# Potency means the concentration at half of the fitted maximal effect.
Compound,activation [%],Potency
CCOc1ccc(N2C(=O)CSC2=NC#N)cc1,-0.127,
COc1ccc(-c2cc(C(=O)NCCCN3CCCC3=O)c3ccccc3n2)cc1OC,-0.607,
O=C(CN1CCN(c2ccccn2)CC1)N1CCc2ccccc21,-0.609,
CC(OC(=O)c1ccccc1NCCO)C(=O)Nc1ccnn1C(C)C (stereo not drawn),1.15,
CCN(C(=O)CSc1ncnc2sccc12)c1c(N)n(Cc2ccccc2)c(=O)[nH]c1=O,-2.5,
CN(C)/C=C/C(=O)c1ccccc1F,0.124,
CCOc1ccc(NC(=O)N(CCC(C)C)C(C)c2ccco2)cc1 (stereo not drawn),-0.897,
Cc1ccc(C)c(C(C)NC(=O)C2CCCO2)c1 (stereo not drawn),-4.88,
CCn1c(=N)n(CC(=O)c2cccc(OC)c2)c2ccccc21,,3.55 µM (active)
COc1ccc2c(c1OC)C(=O)N(c1ccc(O)cc1)C2,,2.82 µM (active)
Nc1cc(N)nc(SCC(=O)Nc2cccc(S(=O)(=O)N3CCCCC3)c2)n1,0.484,
Cc1ccc(NC(=O)c2csc3c2CCCC3)cc1,,2.82 µM (active)
CN(CC(=O)NCc1ccc2c(c1)OCO2)CC(=O)Nc1ccc(F)c(F)c1F,-0.121,
Cc1cccc(C)c1-n1c(C)cc(/C=C2\C(=O)NN(c3ccccc3)C2=O)c1C,14.8,
CN1CCN(c2ccc(NC(=O)c3ccccc3)cc2)CC1,,2.51 µM (active)
Cc1ccc(/C=C/C(=O)OCC(=O)Nc2cccnc2Cl)cc1,-3.1,
COc1ccc(CNC(=O)COC(=O)c2ccc(C)c(S(=O)(=O)N3CCOCC3)c2)cc1OC,-1.27,
c1ccc(Nc2nc(-c3ccncc3)cs2)nc1,,2.24 µM (active)
O=C(CCc1ccccc1)Nc1cccc(-c2nnc(-c3ccco3)o2)c1,15.9,
CCCOC1CCCN(C(=O)c2cc(COc3cncc(Cl)c3)on2)C1 (stereo not drawn),,3.98 µM (active)
CC(=O)NCc1ccc(-c2csc(NC(=O)CCCc3nc4ccccc4c(=O)[nH]3)n2)cc1,-1.72,
CC(=O)Nc1ccc(-c2nc3ccccc3o2)cc1,,1.12 µM (active)
CN(C(=O)C1CCOC1)c1nnc(-c2cccnc2)s1 (stereo not drawn),3.19,
CCOC(=O)c1c(C)[nH]c(C(=O)OCC(=O)N2CCCC2=O)c1C,-3.33,
Cc1cccc(NC(=O)CN2CCN(C(=O)C3CCN(C(=O)/C=C/c4ccccc4)CC3)CC2)c1C,11.6,
CCCC(=O)N1c2ccc(-c3csc(N)n3)cc2CC1C (stereo not drawn),,2.82 µM (active)
O=C(Nc1sc2c(c1C(=O)O)CCC2)c1ccccc1F,6.62,

Compound,activation [%],Potency
O=C(CSCc1ccc(Cl)cc1)N1CCCCC1,,6.31 µM (active)
O=C(C1CC(=O)N(C2CCCC2)C1)N1CCN(c2cccc(C(F)(F)F)c2)CC1 (stereo not drawn),-3.05,
COc1ccc(C(=O)OCC(=O)N2CC(=O)Nc3ccccc32)cc1Br,0.925,
O=C(c1cnn(-c2ccc(Cl)cc2)c1)c1ccccc1O,,3.55 µM (active)
Cc1ccc2c(CN3CCN(S(=O)(=O)c4ccccc4C(F)(F)F)CC3)cc(=O)oc2c1,-2.88,
Cc1nn(Cc2ccccc2)c(C)c1C(=O)NCCCN1CCCC1=O,-7.25,
CCn1c(NC(=O)c2nn(C)cc2Br)nc2ccccc21,0.149,
c1ccc(CN=C2Nc3ccccc3CS2)nc1,,2.51 µM (active)
CCn1ccnc1CN(C)C(=O)c1cc(COc2ccc(-n3cncn3)cc2)on1,3.54,
C1=C(CCNc2ncnc3c2cnn3-c2ccccc2)CCCC1,,1.78 µM (active)
CC(C)(C)OC(=O)N/N=C/c1ccc(C(=O)O)cc1,0.842,
Cc1nnc(NC(=O)/C=C/c2ccco2)s1,,2.51 µM (active)
COc1ccc(C(=O)NCc2ccc(C)cc2)cc1S(=O)(=O)N1CCCC1,-2.7,
COc1ccc(/C=N/NC(=O)Nc2ccc3nsnc3c2)c(OC)c1,-0.0419,
CC(C(=O)N1CCc2ccccc21)N(C)CC(=O)Nc1ccc(F)cc1 (stereo not drawn),-2.91,
CCN(CC)CCN1C(=O)C(=O)/C(=C(/O)c2ccc(OC)c(OC)c2)C1c1ccccn1 (stereo not drawn),-1.38,
O=C(O)c1ccc(N=NN2CCOCC2)cc1,-1.35,
COc1ccc(C2COC(=O)C2=N)c(NC(=O)c2ccccc2)c1 (stereo not drawn),-2.74,
O=C(O)CSc1ccc(S(=O)(=O)N2CCCC2)cn1,-3.11,
CCn1nc(C(=O)NNC(=O)C2CSC3(C)CCC(=O)N23)c2ccccc2c1=O (stereo not drawn),-1.9,
O=C(CN(C(=O)c1csnn1)c1ccc(Br)cc1)NC1CCCC1,1.31,
COc1ccccc1-c1oc2ccccc2c1C#CCCCCO,-1.8,
Cc1cc(Cl)c2oc(C(=O)N(C)C(C)c3ccccn3)c(C)c2c1 (stereo not drawn),21.6,
CCOc1cccc(/C(O)=C2/C(=O)C(=O)N(CCOC)C2c2ccncc2)c1 (stereo not drawn),-3.35,
CN(C(=O)CSc1nnc(C2CC2)n1C)C1CCCc2ccccc21 (stereo not drawn),-0.553,
N#CC(=C1SC=CS1)c1nc(-c2ccccc2)cs1,18.5,
